# Measurements taken from PubChem BioAssay (Tox21).
# Inconclusive results are not listed. Entries that show only a call come without a potency. Calls of active or inactive are those of the source. Calls follow the shape of the dose curve; as a rule, active = well fitted activation curve with a large enough effect in the repeat runs; inconclusive = weak or mixed curves; inactive = flat fitted curve, though single readings scatter.
# Assay: A CellTox Green Cytotoxicity Assay to monitor cytotoxicity in HEK293 cells - 8 hour (AID 1224884); also: nearly all actives have a fitted effect of over 35% in size
# Settings: CellTox Green fluorescence; series mostly up to 76.8 µM
# Source text: National Center for Advancing Translational Sciences [NCATS]
# NIH Chemical Genomics Center [NCGC]
# U.S. Environmental Protection Agency [EPA]
# National Institutes of Environmental Health Sciences [NIEHS]
# National Toxicology Program [NTP]
# Cell-based models are critical for drug discovery. Determining the natural cytotoxic effects resulting from test compounds is an essential research activity. A CellTox Green Cytotoxicity Assay to monitor cytotoxicity in real time of continues cell culture during 40 hours of the compound treatment was used to screen Tox21 10K library compounds in Hek293 cells. CellTox Green Cytotoxicity Assay is a nonlytic, homogeneous, biofluorescent method to measure cytotoxicity in cell culture after experimental manipulation. The assay system uses a proprietary asymmetric cyanine dye that is excluded from viable cells but preferentially stains the dead cell's DNA. […] Viable cells produce no appreciable increases in fluorescence. Therefore, the fluorescence signal produced by the binding interaction with dead cell DNA is proportional to cytotoxicity.
# The mixture of Hek293 cell suspension and reagents were dispensed at 600cells/6 ul/well in 1536-well tissue culture treated black solid bottom plates using a Multidrop dispenser. After the assay plates were incubated at a 37 C/5% CO2 incubator for 5 hours, 23 nL of compounds dissolved in DMSO, positive and negative controls was transferred to the assay plate by a pintool work station. The plates were incubated at 37 C for 40 hours. The fluorescence intensity were measured at 0h, 8h, 16h, 24h, 32h and 40h time points using ViewLux plate reader during compound treatment.
# Potency is read from the fitted curve at half-maximal effect.
Compound,Potency,cytotoxicity increase
Oc1cc2ccccc2cc1O,inactive,–
C=CC(C)C#N (stereo not given),inactive,–
CN1[C@@H]2CC[C@@H]1CC(OC(=O)C(CO)c1ccccc1)C2 (stereo not given in full),inactive,–
C=CC(=O)OCCN(CC)CC,inactive,–
Nc1cc(Cl)c([N+](=O)[O-])cc1O,inactive,–
Cc1ccc(O)cn1,inactive,–
CC(=O)Oc1ccc(C2(c3ccc(OC(C)=O)cc3)C(=O)Nc3ccccc32)cc1,inactive,–
CCc1c(Br)c(Br)c(Br)c(Br)c1Br,inactive,–
C=CC(C)(CCC=C(C)C)OC(=O)/C=C/c1ccccc1 (stereo not given),38.9 µM (active),–
Brc1ccccc1-c1ccccc1,inactive,–
NC(=O)c1nc(-c2cccc(-c3cc(F)ccc3OCC(F)(F)C(F)(F)F)c2)n[nH]1,inactive,–
Clc1ccc(C(c2ccccc2Cl)C(Cl)Cl)cc1 (stereo not given),inactive,–
Cc1cccc(N(C)C)c1,inactive,–
CC(C)=C1CC[C@@H](C)CC1=O,inactive,–
CCOC(=O)C1=C(C)NC(C)=C(C(=O)OCC)C1c1ccccc1/C=C/C(=O)OC(C)(C)C,inactive,–
CC1=CP(=O)(c2ccccc2)CC1 (stereo not given),inactive,–
CCCCCCCC/C=C\CCCCCCCC(=O)OCCOC(=O)CCCCCCC/C=C\CCCCCCCC,inactive,–
OCCN1CN(CCO)CN(CCO)C1,inactive,–
CCc1ccc(O)c(C(C)(C)C)c1,inactive,–
O=C(Nc1ccc(Cl)cc1)Nc1ccc(Cl)c(C(F)(F)F)c1,inactive,–

Compound,Potency,cytotoxicity increase
O=C=NCc1cccc(CN=C=O)c1,–,-1.28% [at 15.8 µM] (inactive)
CC(=O)Nc1ccc(O)cc1,inactive,–
Clc1cc(Cl)c(-c2c(Cl)c(Cl)cc(Cl)c2Cl)cc1Cl,inactive,–
Cc1cncc(C)c1,inactive,–
CCCCCCCCCCCCOC(=O)c1cc(O)c(O)c(O)c1,54.7 µM (active),–
CCCSS/C(CCO)=C(\C)N(C=O)Cc1cnc(C)nc1N,inactive,–
CNC(=S)NN,inactive,–
CCCCC(CC)COC(=O)c1ccc(O)cc1 (stereo not given),43.5 µM (active),–
CCCCNc1c(C(=O)OCC)c(C)nc2c1cnn2CC,inactive,–
O=C1OC(=O)c2cccc3cccc1c23,inactive,–
CCCCOCC,inactive,–
CC1=C(/C=C/C(C)=C/C=C/C(C)=C/C(=O)Nc2ccc(O)cc2)C(C)(C)CCC1,inactive,–
Clc1ccccc1CN1CCc2sccc2C1,inactive,–
CCc1cccc(CC)c1NC(=O)C(=O)O,inactive,–
CCCCCCC(C)OC(=O)COc1nc(F)c(Cl)c(N)c1Cl (stereo not given),inactive,–
CN(C)c1ccc(N=Nc2ccccc2C(=O)O)cc1,inactive,–
CCCCCCS,inactive,–
S=C(SSSSSSC(=S)N1CCCCC1)N1CCCCC1,–,-0.556% [at 15.8 µM] (inactive)
CC(O)C#CC(C)O (stereo not given),inactive,–
CC(C)=CCCC(C)CCOC(=O)C(C)C (stereo not given),inactive,–
